# Reference: PubChem BioAssay (NCATS)
# Inconclusive results are not listed. Where a call stands in place of a potency, no number is given. Unmarked numbers belong to inactive results. Calls of active or inactive are those of the source. Calls follow the shape of the dose curve; as a rule, active = well fitted cell-killing curve with a large enough effect; inconclusive = small, poorly fitted or top-dose-only effect, or effect the other way; inactive = flat fitted curve, though single readings scatter. *1 amine or outer side, *2 acyl side, *3 side chain or, on linkers, in order; H or OH if unused. Where a SMILES comes first, the peptide text is derived from it. [ ]: non-standard residue; d: D form. X4 = CC(C)=CCc1cc(C(O)C(N[*:1])C(=O)[*:2])ccc1O
# Columns and labels:
# Test in all cases: Primary qHTS to identify gynecologic anti-cancer compounds using libraries of approved drugs and bioactive compounds (AID 1345084); also: nearly all actives have a fitted effect of over 55% in size
# Settings in all cases: Gynecologic cancer cell panel viability, ATPlite luminescence, 48 h; series mostly up to 57.5 µM
# JEG-3 = tested on: JEG-3
# Method in brief: (§1)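 Cells, 1,000 per well, were allowed to settle for 16 h at 37 C before compound addition. Five concentrations were tested for 48 h, and viability was read by ATPlite luminescence after 15 min at room temperature.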
# OV90 = tested on: OV90
# Method in brief: as §1
# PA-1 = tested on: PA-1
# Method in brief: as §1
# SKOV3 = tested on: SKOV3
# Method in brief: as §1
# Tov-21-G = tested on: Tov-21-G
# Method in brief: as §1
# Tov112D = tested on: Tov112D
# Method in brief: as §1
# Potency is read from the fitted curve at half-maximal effect.
structure (smiles),measurement,setting,value
CC(C)(C)c1ccc(S(=O)(=O)NCc2ccc(C(=O)Nc3cccnc3)cc2)cc1,Potency,JEG-3,2.24 µM (active)
same,Potency,OV90,3.98 µM (active)
same,Potency,PA-1,1.12 µM (active)
same,Potency,SKOV3,7.08 µM (active)
same,Potency,Tov-21-G,1.78 µM (active)
C=CC(=O)N1CCN(C(=O)CNc2cc(I)c(Cl)cc2O)CC1,Potency,JEG-3,inactive
same,Potency,OV90,inactive
same,Potency,PA-1,inactive
same,Potency,SKOV3,inactive
same,Potency,Tov-21-G,inactive
same,Potency,Tov112D,inactive
O=C(O)c1cc2cccc([N+](=O)[O-])c2[nH]1,Potency,JEG-3,inactive
same,Potency,OV90,inactive
same,Potency,PA-1,inactive
same,Potency,SKOV3,inactive
same,Potency,Tov-21-G,inactive
CC(C)c1nc(-c2ccc(NC(=O)Nc3cccc(C(F)(F)F)c3)c3ccccc23)c2c(N)nccn12,Potency,JEG-3,inactive
same,Potency,OV90,1.58 µM (active)
same,Potency,PA-1,12.6 µM (active)
same,Potency,SKOV3,28.2 µM (active)
Cc1c(C(=O)N2CCOc3ccc(-c4ccc(N)nc4)cc3C2)ccc(S(C)(=O)=O)c1F,Potency,JEG-3,inactive
Nc1ccc(-c2cccc3c(=O)cc(N4CCOCC4)oc23)cc1,Potency,JEG-3,inactive
same,Potency,OV90,11.2 µM (active)
CC12CCC(OC3OC(CO)C(O)C(OC4OC(CO)C(O)C(O)C4O)C3O)CC1CCC1C2CCC2(C)/C(=C3/COC(=O)C3)CCC12O (configuration not stated),Potency,JEG-3,inactive
same,Potency,OV90,inactive
same,Potency,PA-1,inactive
same,Potency,SKOV3,inactive
same,Potency,Tov-21-G,inactive
CCc1cnn2c(NCc3ccc[n+]([O-])c3)cc(N3CCCCC3CCO)nc12 (configuration not stated),Potency,JEG-3,inactive
same,Potency,OV90,inactive
CC1(C)CCCC2(C)C(C(=O)O)=CCC12 (configuration not stated),Potency,JEG-3,inactive
same,Potency,OV90,inactive
same,Potency,PA-1,inactive
same,Potency,SKOV3,inactive
same,Potency,Tov-21-G,inactive
CC1C=CC2CCCCC2C1CCC1CC(O)CC(=O)O1 (configuration not stated),Potency,JEG-3,inactive
same,Potency,OV90,inactive
same,Potency,PA-1,inactive
same,Potency,SKOV3,inactive
same,Potency,Tov-21-G,inactive
same,Potency,Tov112D,inactive
C/C(=C\CC[C@@H](C)[C@H]1CC(O)[C@@]2(C)C3CC[C@H]4C(C)(C)[C@@H](OC5OCC(O)C(O)C5OC5OC(CO)C(O)C(O)C5O)CC[C@@]45C[C@@]35CC(O)[C@]12C)C(=O)O (some centres not stated),Potency,JEG-3,inactive
same,Potency,OV90,inactive
same,Potency,PA-1,inactive
same,Potency,SKOV3,inactive
same,Potency,Tov-21-G,inactive
same,Potency,Tov112D,inactive
C=C1CCC2C(C(C)(C)O)CCC2(C)CC(O)C(=C)CCC1O (configuration not stated),Potency,JEG-3,inactive
same,Potency,OV90,inactive
same,Potency,PA-1,inactive
same,Potency,SKOV3,inactive
same,Potency,Tov-21-G,inactive
same,Potency,Tov112D,inactive
COc1cc(C2Oc3c(OC)cc(CCCO)cc3C2CO)ccc1O[C@H]1O[C@H](C)[C@@H](O)[C@H](O)[C@@H]1O (some centres not stated),Potency,JEG-3,inactive
same,Potency,OV90,inactive
same,Potency,PA-1,inactive
same,Potency,SKOV3,inactive
same,Potency,Tov-21-G,inactive
same,Potency,Tov112D,inactive
C=C1CCC[C@]2(C)CC[C@@H](C(=C)C(=O)O)[C@H](O)[C@@H]12,Potency,JEG-3,inactive
same,Potency,OV90,inactive
same,Potency,PA-1,inactive
same,Potency,SKOV3,inactive
same,Potency,Tov-21-G,inactive
same,Potency,Tov112D,inactive
COc1ccc(C2(O)c3ccccc3NC(=O)C2O)cc1 (configuration not stated),Potency,JEG-3,inactive
same,Potency,OV90,inactive
same,Potency,PA-1,inactive
same,Potency,SKOV3,inactive
same,Potency,Tov-21-G,inactive
same,Potency,Tov112D,inactive
CC(C)=CCc1cc(C(O)C2NC(=O)CNC(=O)C(Cc3c[nH]c4ccccc34)NC(=O)C3CCCN3C(=O)CNC(=O)C(C(C)C)NC(=O)CNC2=O)ccc1O (configuration not stated) (cyclo(G[X4]GVGPW); configuration not given here),"activity change, negative = cytotoxicity",JEG-3,7.66% [at 11.6 µM]
same,"activity change, negative = cytotoxicity",OV90,5.8% [at 11.6 µM]
same,"activity change, negative = cytotoxicity",PA-1,-1.16% [at 11.6 µM]
same,"activity change, negative = cytotoxicity",SKOV3,0% [at 11.6 µM]
same,"activity change, negative = cytotoxicity",Tov-21-G,-4.16% [at 11.6 µM]
same,"activity change, negative = cytotoxicity",Tov112D,-6.73% [at 11.6 µM]
C[C@@H]1CC[C@]2(C(=O)OC3OC(CO)C(O)C(O)C3O)CC[C@]3(C)C(=CCC4[C@@]5(C)CC[C@H](O)[C@](C)(C(=O)O)C5CC[C@]43C)C2[C@]1(C)O (some centres not stated),Potency,JEG-3,inactive
same,Potency,OV90,inactive
same,Potency,PA-1,inactive
same,Potency,SKOV3,inactive
same,Potency,Tov-21-G,inactive
same,Potency,Tov112D,inactive
COc1cc(/C=C/CO)cc(OC)c1O[C@@H]1O[C@H](CO[C@@H]2O[C@H](CO)[C@@H](O)[C@H](O)[C@H]2O)[C@@H](O)[C@H](O)[C@H]1O,Potency,JEG-3,inactive
same,Potency,OV90,inactive
same,Potency,PA-1,inactive
same,Potency,SKOV3,inactive
same,Potency,Tov-21-G,inactive
same,Potency,Tov112D,inactive
CC(C)(C)NCCCNC(=O)c1cccc(Br)c1,Potency,JEG-3,inactive
same,Potency,OV90,inactive
same,Potency,PA-1,inactive
same,Potency,SKOV3,inactive
same,Potency,Tov-21-G,inactive
same,Potency,Tov112D,inactive
CC1=C(COC2OC(CO)C(O)C(O)C2O)C(C(CO)C(=O)O)CC1 (configuration not stated),Potency,JEG-3,inactive
same,Potency,OV90,inactive
same,Potency,PA-1,inactive
same,Potency,SKOV3,inactive
same,Potency,Tov-21-G,inactive
same,Potency,Tov112D,inactive
CC(=O)O[C@]1(C(C)=O)CC[C@H]2[C@@H]3C[C@H](C)C4=CC(=O)C=C[C@]4(C)[C@@]3(F)[C@@H](O)C[C@@]21C,Potency,JEG-3,inactive
same,Potency,OV90,inactive
same,Potency,PA-1,inactive
same,Potency,SKOV3,inactive
same,Potency,Tov-21-G,inactive
same,Potency,Tov112D,inactive
